Measurements reported in the supplement of paper PMC3334620.
Whole data set: some 33,000 sequences, median “E-score (-0.5 to 0.5)” near -0.0014, cut for the highest 2% near 0.25. The full list was thinned out, with the highest values kept by preference.

These sequences were tested against T1, Cad1 (UniProt P24813) (assay: PBM E-score (8-mer binding enrichment) (E-score (-0.5 to 0.5)); higher = stronger / more preferred TF binding). Details: protein concentration: 100 nM; construct: GST-full length.
T1 sequence: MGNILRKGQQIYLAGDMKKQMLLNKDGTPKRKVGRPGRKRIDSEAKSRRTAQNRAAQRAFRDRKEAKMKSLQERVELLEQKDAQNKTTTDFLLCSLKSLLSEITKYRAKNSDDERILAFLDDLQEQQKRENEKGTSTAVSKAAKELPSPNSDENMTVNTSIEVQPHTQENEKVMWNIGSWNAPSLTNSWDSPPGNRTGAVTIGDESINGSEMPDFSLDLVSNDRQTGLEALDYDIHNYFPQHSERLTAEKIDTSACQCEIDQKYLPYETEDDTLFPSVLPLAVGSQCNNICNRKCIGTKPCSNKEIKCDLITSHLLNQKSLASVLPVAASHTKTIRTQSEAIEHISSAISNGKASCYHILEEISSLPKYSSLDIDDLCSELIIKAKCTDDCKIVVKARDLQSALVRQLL
Outline: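 Detection of bound protein used fluorescent anti-GST, with scans normalised by masliner. The proteins were GST-tagged yeast transcription factors applied at about 100-200 nM to universal all-10-mer Agilent arrays made double-stranded by primer extension. Each ungapped eight-base word, pooled with its reverse complement, was scored with an E-score from the Universal PBM Analysis Suite.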

Row | Sequence | PBM E-score
1 | CAACGCGG | 0.0152
2 | CCGCGCCG | 0.174
3 | CGATCACA | 0.204
4 | GGCAGTCA | -0.00415
5 | GCGCGTCA | 0.0818
6 | AATGTAAA | 0.193
7 | CCGCATTA | 0.172
8 | ACAGCTGG | 0.0155
9 | CCGCGCTA | 0.263
10 | AAAATGGA | 0.267
11 | CAGGTTTC | 0.111
12 | ATAATTAG | 0.285
13 | GATTAGAA | 0.0793
14 | CCTGACAA | -0.0066
15 | AATTATCT | 0.282
16 | ACTTATTA | 0.192
17 | CGAATCGA | 0.325
18 | CTACGGCC | -0.0892
19 | AAATATTG | 0.249
20 | TCCGCTCA | -0.195
21 | GGCGCGCC | 0.172
22 | TGCGTGAA | 0.0712
23 | CGAAGAGA | 0.106
24 | GCCGCGGC | 0.347

Row | Sequence | PBM E-score
25 | CGCACTAA | 0.155
26 | CATTATAA | 0.104
27 | AGGACCCA | -0.22
28 | GTGACTCA | -0.0941
29 | ACTACTGC | -0.0336
30 | AAACAATT | 0.114
31 | ACTCGAGT | 0.311
32 | AAGTGTTA | 0.0352
33 | AGCGTACG | 0.00701
34 | ACAACCAT | 0.281
35 | ACTAAGCT | 0.223
36 | CTCCCGCC | -0.163
37 | GGCACACC | -0.298
38 | CCTTATCG | 0.0678
39 | ACTCATTA | 0.109
40 | AAAGATAT | 0.277
41 | CAGAGACG | 0.0945
42 | TATATATA | 0.377
43 | GCGCGCGC | 0.417
44 | CTAATCTA | 0.0215
45 | CCTAATCG | 0.168
46 | CTCTGGGA | -0.252
47 | CTTATAAA | 0.275
48 | ATAATCAA | 0.157

Row | Sequence | PBM E-score
49 | AACGGAAG | 0.114
50 | ATTTCTCG | 0.332
51 | TCAACGAA | 0.0907
52 | CGATTGCC | 0.0433
53 | ATTACATG | 0.301
54 | CACTAACC | 0.0546
55 | CTAGAGAC | -0.243
56 | ACGTAAGT | -0.102
57 | AGTGATTC | 0.11
58 | ACGAAAAT | 0.189
59 | ATGCTTGC | -0.14
60 | GATATTAA | 0.187
61 | GGTGCAGA | -0.217
62 | CACAGGAG | 0.0278
63 | ATATTCAA | 0.144
64 | GTTACCAA | 0.0957
65 | AATCGCGA | 0.196
66 | AAATTACG | -0.00187
67 | GTGCGCTA | 0.0718
68 | CAATTCCA | -0.0425
69 | GTATATAC | -0.0771
70 | ACTACTAC | 0.0727
71 | ATACTACC | 0.0181
72 | CAGACCCA | -0.175

Row | Sequence | PBM E-score
73 | CCAGTAAA | -0.0575
74 | CATACACC | 0.00325
75 | TGTTGCAA | 0.228
76 | AATTAGGG | -0.172
77 | GATGGGTA | 0.0269
78 | CTAACCTA | -0.129
79 | TAGGTCGA | 0.131
80 | ACGCATTG | -0.0523
81 | CACTAAGC | 0.0972
82 | ATATTGTA | 0.0624
83 | CAACGATA | 0.174
84 | CAAAGTAA | -0.00082
85 | ACTGGTCA | -0.0283
86 | CCAGGAAG | -0.131
87 | CATTAATA | 0.297
88 | ATATTTAC | 0.228
89 | ATTGATTC | 0.12
90 | TCATATGA | 0.321
91 | GGGTCGTA | -0.236
92 | GTTTATCA | 0.173
93 | ACTGATTC | -0.0134
94 | ATGAGCCA | 0.107
